# Data published in article PMC5540273 (PLoS ONE, 2017).
# What was measured:
# Settings in all cases: concentration: 1 μM,replicates: in singlicate; n = 1
# CDK8 = system: CDK8
# CDK9 = system: CDK9
# CDKL1 = system: CDKL1
# CDKL2 = system: CDKL2
# CDKL3 = system: CDKL3
# CDKL5 = system: CDKL5
# CHEK1 = system: CHEK1
# CHEK2 = system: CHEK2
# CIT = system: CIT
# CLK1 = system: CLK1
# 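Further: KINOMEscan kinase panel screen.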
Compound,%Inh (CDK8),%Inh (CDK9),%Inh (CDKL1),%Inh (CDKL2),%Inh (CDKL3),%Inh (CDKL5),%Inh (CHEK1),%Inh (CHEK2),%Inh (CIT),%Inh (CLK1)
O=C1NCCc2[nH]c(-c3ccncc3)cc21,19%,97.9%,5%,7%,2%,29%,0%,31%,99.7%,99.5%
Cc1nnc(-c2ccc3occ(-c4ccc(S(C)=O)cc4)c3n2)o1 (stereo not drawn),0%,0%,24%,0%,0%,0%,0%,1%,0%,0%
CN1CCN(CCCNc2nccc(-c3c(-c4ccc(F)cc4)nn4cc(C(N)=O)ccc34)n2)CC1 [GW622475],19%,3%,5%,31%,92.6%,0%,0%,1%,95.2%,19%
COc1cc(Nc2nccc(N3CCC(NC(=O)c4cccc(C#N)c4)C3)n2)cc(OC)c1OC (stereo not drawn) [GSK1379751],6%,0%,0%,41%,0%,0%,0%,0%,8%,4%
CN(c1cccc(CNc2nc(Nc3ccc4c(c3)CC(=O)N4)ncc2C(F)(F)F)c1)S(C)(=O)=O,0%,6%,44%,55%,7%,0%,0%,0%,30%,63%
FC(F)(F)c1cc(Br)cc(Nc2nccc(-c3cnn4ncccc34)n2)c1 [GW810578],2%,97.8%,47%,96.2%,97.4%,95.3%,0%,17%,6%,99.2%
Cc1ccc(C(=O)Nc2ccc(Oc3ccc4nc(NC(=O)C5CC5)cn4c3)c(F)c2)c(=O)n1-c1ccccc1,87%,0%,41%,99.6%,0%,0%,0%,0%,36%,0%
Cn1ccc2ncnc(Oc3ccc(NC(=O)Nc4cncc(C(F)(F)F)c4)c(Cl)c3)c21,95%,0%,0%,0%,0%,0%,0%,9%,44%,0%
NC(=O)c1ccc(-c2cc3ncnc(SCC(=O)O)c3s2)cc1,0%,72%,7%,0%,0%,0%,0%,0%,3%,82%
COc1cccc(OC)c1C(=O)Nc1cccc(-c2nn3ccccc3c2-c2ccnc(Nc3cccc(F)c3)n2)c1 [GSK361065],0%,0%,15%,6%,3%,0%,13%,0%,36%,21%
CNC(=O)c1ccccc1Nc1nc(Nc2cccc(CS(C)(=O)=O)c2)ncc1C.O=CO [GSK1520489],4%,0%,28%,52%,0%,0%,16%,86%,45%,99.3%
C[C@@H](Oc1cc(-n2cnc3cc(-c4cnn(C)c4)ccc32)sc1C(N)=O)c1ccccc1Cl [GSK580432],17%,5%,20%,22%,0%,0%,32%,0%,32%,59%
CCNCC(Cc1ccccc1)NC(=O)c1cc(Br)c(-c2ccnc3[nH]ccc23)s1.Cl.Cl (stereo not drawn) [GSK1383280],0%,19%,17%,0%,0%,0%,20%,42%,73%,59%
O=C(Nc1cccc(C(F)(F)F)c1)c1cccc(Oc2ccc3nccn3n2)c1,0%,0%,14%,18%,0%,3%,0%,0%,13%,7%
O=C(Nc1ccc(Oc2ccc3nc(NC(=O)C4CC4)cn3n2)c(F)c1)c1cccn(-c2ccccc2)c1=O,63%,6%,45%,74%,25%,0%,0%,0%,30%,1%
COc1cc2nccc(Nc3ccc(Oc4ccccc4)cc3)c2cc1OC.Cl [GI261656],38%,0%,0%,10%,0%,0%,0%,67%,0%,19%
COC(=O)c1cccc(NC(=O)NC2CCN(c3ccnc(Nc4cc(OC)c(OC)c(OC)c4)n3)C2)c1 (stereo not drawn) [GSK1379767],56%,1%,14%,67%,0%,0%,0%,58%,10%,0%
O=C(NOCC1CC1)c1cc(Br)c(F)c(F)c1Nc1ccc(I)cc1Cl,0%,0%,8%,0%,0%,0%,0%,0%,0%,0%
